Source: PubChem BioAssay (Tox21)
Inconclusive results are not listed. Unmarked numbers belong to inactive results. Calls of active or inactive are those of the source. The call rests on the fitted dose curve.

Molecular target: Beta-2 adrenergic receptor (Homo sapiens) (UniProt P07550)
Assay: Adrenergic beta2 receptor (ADRB2) small molecule agonists, cell-based qHTS assay (AID 1963593)
Conditions: CHO-ADRB2 cells, cAMP HTRF, 30 min; series mostly up to 92.4 µM; activation: at the top concentration
Description: National Center for Advancing Translational Sciences [NCATS]
Division of Preclinical Innovation [DPI]
U.S. Environmental Protection Agency [EPA]
National Institutes of Environmental Health Sciences [NIEHS]
National Toxicology Program [NTP]
U.S. Food and Drug Administration [FDA]
Beta adrenergic receptors (Beta-ARs) belong to the G-protein coupled receptor (GPCR) superfamily, includes three subtypes - beta1, beta2, and beta3. Beta1-AR is the predominant receptor subtype expressed in the heart, and beta2-AR is expressed in the kidney, lung, blood vessel and in the heart, and beta3 is found in the adipocytes. Beta1 and 2 ARs couple to Gs protein and elevate cyclic adenosine mono phosphate (cAMP), which activates protein kinase A and leads to the downstream signaling responsible for the physiological actions. Beta-AR agonists or antagonists are the most prescribed therapeutic agents for heart failure and asthma, and these were one of the first target receptors for the rational drug design. Tox21 10K compound library was screened using the cAMP-Gs dynamic assay (Cisbio Bioassays, Shelton, CT) to identify agonists/antagonists of the Gs-coupled human adrenergic, beta2 receptor (ADRB2) in the CHO-ADRB2 cell line (Codex BioSolutions, Inc. Gaithersburg, MD), which stably over-expresses ADRB2. The principle of cAMP-Gs dynamic assay is based on HTRF technology, which facilitates the fluorescence resonance energy transfer (FRET) between donor Europium cryptate and acceptor d2-labeled cAMP. The cAMP generated within cells competes with the red acceptor, d2-labled cAMP, for binding to the monoclonal anti-cAMP-cryptate (Europium donor). An increase in intracellular cAMP leads to the disruption of FRET signal, and the signal is inversely proportional to the cAMP concentration. Isoproterenol HCl (Sigma-Aldrich, St. Louis, MO) was used as a positive control in the screening.
Tox21 Assay Protocol Summary:
CHO-ADRB2 cells were dispensed at 1,000/well in 4uL assay medium into white/solid 1536-well plates (Greiner Bio-One North America Inc., Monroe, NC) using a Multidrop Combi dispenser (ThermoFisher Scientific, Waltham, MA). The assay plates were incubated at 37C and 5% CO2 for an overnight (18-20hr). Then positive control and test compounds dissolved in DMSO were transferred to the assay plates at 23nL using a Pintool station (Wako, San Diego, CA). Following the compound and positive control transfer, 1uL stimulation mix containing 100uM IBMX and 25uM Ro-20-1724 was added to each well of the assay plates using BioRAPTR Flying Reagent Dispenser (FRD, Beckman Coulter, Brea, CA). The assay plates were incubated at room temperature for 0.5hr. Then 2.5ul each d2-labled cAMP and anti-cAMP-cryptate solutions were added separately to each well of the assay plates using an FRD and the assay plates were incubated at room temperature for 1hr.
On the % scale 0 is the no-effect control and ±100 the full control effect.

Sequence of Beta-2 adrenergic receptor (Homo sapiens) (P07550 whole entry, looked up): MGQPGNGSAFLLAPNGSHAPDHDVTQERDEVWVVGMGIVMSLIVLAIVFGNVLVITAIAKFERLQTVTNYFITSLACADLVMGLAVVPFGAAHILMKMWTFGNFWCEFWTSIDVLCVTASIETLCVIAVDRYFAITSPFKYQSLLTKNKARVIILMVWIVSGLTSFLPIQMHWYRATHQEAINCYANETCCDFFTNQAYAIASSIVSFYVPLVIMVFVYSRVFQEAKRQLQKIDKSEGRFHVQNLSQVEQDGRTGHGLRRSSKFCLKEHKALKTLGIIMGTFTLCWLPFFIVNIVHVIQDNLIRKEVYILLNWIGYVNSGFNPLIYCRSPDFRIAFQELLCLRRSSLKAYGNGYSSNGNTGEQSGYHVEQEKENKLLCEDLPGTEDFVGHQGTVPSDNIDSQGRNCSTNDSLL

SMILES	activation	Potency
NC(=O)Nc1nc2ccccc2[nH]1	4.85%	–
N#CCCNCCC#N	1.17%	–
COc1ccc(C(=O)c2ccc(C)cc2)c(O)c1	-60.8%	–
CCCC[N+](C)(CCCC)CCCC	0.831%	–
Cc1c(Nc2ncccc2C(=O)O)cccc1C(F)(F)F	-9.46% [at 42.5 µM]	–
c1ccc(-c2ccc(-c3ccccc3)cc2)cc1	7.35% [at 19 µM]	–
CC(CC=O)CCCC(C)(C)O (stereo not given)	-8.38%	–
Cc1ccc(OC(=O)CC(C)C)cc1	7.55%	–
C=CCN(CC=C)CC=C	16.4%	–
CCCc1ccccc1O	0.133%	–
CCOC(=O)Nc1ccc2c(c1)N(C(=O)CCN1CCOCC1)c1ccccc1S2	0.433% [at 42.5 µM]	–
CC(C)C1CCC(C(=O)N[C@H](Cc2ccccc2)C(=O)O)CC1 (stereo not given in full)	-34.2% [at 42.5 µM]	–
N/C(=N\N=C\c1ccc(Cl)cc1)N/N=C/c1ccc(Cl)cc1	-12.2% [at 42.5 µM]	–
C=C(C)C(=O)OCCOC1CC2CC1C1C=CCC21 (stereo not given)	-16.4%	–
CC(=O)[O][Al]	-19.4%	–
CCCCCCCCCCCCCC[P+](CCCC)(CCCC)CCCC (tested in a mixture with another compound)	-21.4%	–
C=C[Si](OC)(OC)OC	-8.21%	–
CC(=O)c1ccc([N+](=O)[O-])cc1	7.47%	–
COc1ccc(/C=C/c2cc(OC)cc(=O)o2)cc1	-8.59% [at 42.5 µM]	–
COc1nc(C)nc(Cl)c1NC1=NCCN1	18.5% [at 42.5 µM]	–

SMILES	activation	Potency
O=C(O)COC(=O)Cc1ccccc1Nc1c(Cl)cccc1Cl	4.28% [at 42.5 µM]	–
Cc1ccc(C(N)=O)cc1N	5%	–
Cc1onc(-c2c(Cl)cccc2Cl)c1C(=O)Cl	7.83% [at 42.5 µM]	–
O=C1CC[C@@H](C(=O)O)N1	0.359% [at 42.5 µM]	–
CCOC(=O)c1ccc(N(C)C)cc1	3.08%	–
C#C[C@]1(O)CC[C@H]2[C@@H]3CCc4cc(OC5CCCC5)ccc4[C@H]3CC[C@@]21C	-4.67% [at 42.5 µM]	–
CCC/C=C(\C=O)CC	-1.24%	–
CC(C)C(C)C	-6.29%	–
Cc1[nH]c(C)c(Cl)c(=O)c1Cl	13.3% [at 19 µM]	–
OCC(O)CO	–	inactive
Cc1cccc(N(C)C(=S)Oc2ccc3c(c2)C2CCC3C2)c1 (stereo not given)	18% [at 42.5 µM]	–
COc1ccc2cc(CCC(C)=O)ccc2c1	8.81% [at 42.5 µM]	–
CC(C)(C)C(=O)CCc1ccc(Cl)cc1	0.645%	–
Cc1nn(C)c(Oc2ccccc2)c1/C=N/OCc1ccc(C(=O)OC(C)(C)C)cc1	-2.47%	–
COCc1nnc(-c2ccc[n+]([O-])c2)n1-c1c(Cl)c(Cl)cc2[nH]c(=O)c(=O)[nH]c12	25.2%	–
CN(C)c1ccc(SC#N)cc1	0.445%	–
NC(=S)NC(N)=S	-4.72%	–
CCCCCCCCCCCCOCCOCCOCCOCCOCCOCCOCCOCCOCCO	11.2% [at 42.5 µM]	–
[O-][n+]1ccccc1SSc1cccc[n+]1[O-]	17.9% [at 19 µM]	–
CCC[C@@H]1C[C@@H](C(=O)N[C@@H]([C@H]2O[C@H](SC)[C@H](O)[C@@H](O)[C@H]2O)[C@@H](C)O)N(C)C1	-14.4% [at 42.5 µM]	–
